# TbREL1 primary: TbREL1 inhibition, primary screen. P86926. TbREL1 RNA ligation, FRET fluorescence. inhibition, % at 9.66 µM. hit rate 0.49% among 89,000;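 active = inhibition above the mean inhibition across all screened compounds plus 3 SD, cut at about 11% in these data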
# Target sequence (P86926 whole entry, looked up): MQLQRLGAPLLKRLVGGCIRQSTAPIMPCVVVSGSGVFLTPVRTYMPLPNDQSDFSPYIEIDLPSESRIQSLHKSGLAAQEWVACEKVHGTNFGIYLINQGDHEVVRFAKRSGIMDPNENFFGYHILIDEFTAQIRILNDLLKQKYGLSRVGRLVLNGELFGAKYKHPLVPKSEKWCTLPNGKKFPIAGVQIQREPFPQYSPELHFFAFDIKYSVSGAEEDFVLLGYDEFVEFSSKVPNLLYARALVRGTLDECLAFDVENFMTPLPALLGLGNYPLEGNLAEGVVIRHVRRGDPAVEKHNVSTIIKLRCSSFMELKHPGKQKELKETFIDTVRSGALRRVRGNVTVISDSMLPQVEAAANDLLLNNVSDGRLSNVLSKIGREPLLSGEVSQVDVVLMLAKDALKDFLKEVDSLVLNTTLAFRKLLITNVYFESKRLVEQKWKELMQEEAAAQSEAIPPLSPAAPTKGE
# TbREL1 confirm: TbREL1 inhibition, confirmation; shares compounds with TbREL1 primary; TbREL1 RNA ligation, FRET fluorescence; inhibition, % at 9.66 µM; hit rate 37% among 390; AID 1117282;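 active = mean inhibition across replicates above a set limit taken from the earlier primary screen, cut at about 11% in these data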
# Numbers stand for hits; . = inactive; ! = a repeat was not active. Many of the other results were omitted from the sample, so hits are more common in it than they were.
SMILES,TbREL1 primary,others
Cc1cc(C)c[n+](CC(=O)c2ccccc2)c1,.,
O=C(Nc1ccccc1)OCCN1CCCC12CCC(c1ccccc1)CC2 (stereo not drawn),.,
CN(Cc1ccccc1)S(=O)(=O)c1cccc(C(=O)OCC2CCCCC2)c1,.,
COC(=O)C1=C(C)N(Cc2ccccc2C(F)(F)F)C(=NCc2ccc(C(F)(F)F)cc2)NC1c1cccc(F)c1 (stereo not drawn),14,TbREL1 confirm=22
COc1ccc(OC)c(NC(=O)c2ccccc2N(Cc2ccccc2)C(=O)C(C)Cl)c1 (stereo not drawn),.,
CN(C)CCCN(C(=O)c1ccc(S(=O)(=O)N2CCCCCC2)cc1)c1nc2c(F)cccc2s1,.,
O=C(CSc1nnc(-c2ccccc2)n1-c1ccc(Cl)cc1)Nc1ccccc1-c1ccccc1,.,
O=c1c2cc3cc(Cl)ccc3nc2ncn1Cc1ccc(Oc2ccccc2)cc1,.,
COC(=O)c1cc(S(=O)(=O)N2CCN(c3cccc(C(F)(F)F)c3)CC2)cn1C,.,
COC(=O)C1=C(C)N(Cc2ccccc2C(F)(F)F)C(=NCC2CC2)NC1c1ccc(C(F)(F)F)cc1 (stereo not drawn),.,
O=C(N/C(=N\O)c1ccccc1)Nc1ccc(Cl)cc1,.,
O=C(Cc1ccccc1)NCCN1CCCC1,.,
Cc1ccc(-n2c(SCC(=O)Nc3ccc(S(=O)(=O)Nc4cc(C)nc(C)n4)cc3)nnc2-c2ccc(C(C)(C)C)cc2)cc1,.,
CCCn1c(CCC(=O)O)ccc1-c1ccccc1,.,
CN(C)CCCN(C(=O)c1ccc(S(=O)(=O)N2CCc3ccccc32)cc1)c1nc2ccc(Cl)cc2s1,.,
O=C(OC12CCCN(C1)/C(=C/c1cccnc1)C2)c1ccc(F)cc1 (stereo not drawn),.,
COC(=O)C1=C(C)N(Cc2ccc(Cl)cc2)C(=S)NC1c1ccc(Cl)cc1 (stereo not drawn),.,
N#Cc1ccccc1S(=O)(=O)N1CCN(CC(O)CN2CCOCC2)CC1 (stereo not drawn),20,TbREL1 confirm=.
CCN(CC)CCCNC(=O)c1cn(C(C)c2ccccc2)nn1 (stereo not drawn),.,
O=C(O)CCC(=O)Nc1cccc2cccnc12,11,TbREL1 confirm=.
CCN1CCN(CC(=O)Nc2cc(C(F)(F)F)ccc2OCCOC)CC1,15,TbREL1 confirm=.
COC(=O)C1=C(C)N(Cc2ccccc2)C(=O)N[C@H]1c1cccc(F)c1,.,
Cc1cc(NS(=O)(=O)c2ccc(NC(=O)CSc3nnc(-c4ccc(Cl)cc4)n3Cc3ccco3)cc2)nc(C)n1,.,
CCOc1cccc2sc(N(CCCN(C)C)C(=O)c3ccc(S(=O)(=O)N4CCCCCC4)cc3)nc12,15,TbREL1 confirm=.
O=S1(=O)c2ccc(Br)cc2OC[C@@H](c2ccccc2)N1Cc1cn(CCC2OCCCO2)nn1,.,
SMILES,TbREL1 primary,others
CC1=NN(c2ccccc2)C(=O)/C1=C/N(C)C,12,TbREL1 confirm=.
C[C@H]1CCC/C=C/C(=O)c2c(cc(O)c(Cl)c2O)CC(=O)O1,.,
O=C(Nc1ccc(Cl)cc1)C(Cl)C(=O)c1ccccc1 (stereo not drawn),11.7,TbREL1 confirm=.
CCn1c2ccccc2c2cc(NC(=O)COC(=O)c3cc(Cl)cc(Cl)c3)ccc21,.,
CN(C)CCCN(C(=O)c1ccc2c(c1)CCCC2)c1nc2cc3c(cc2s1)OCO3,.,
CCc1ccc(NC(=O)c2cc(C(C)C)on2)cc1,.,
O=C(/C=C(\Nc1cc(Cl)c(Cl)c(Cl)c1)c1ccccc1)c1ccccc1,.,
CC(C)(C)c1ccc(S(=O)(=O)N2CCC(c3cn4ccccc4n3)CC2)cc1,.,
CCOc1ccc(C(=O)N2CCn3c2nc2ccccc23)cc1,.,
O=C(c1ccccc1)c1c[nH]cc1-c1ccccc1,.,
Oc1ccc(/C=N/N(Cc2ccccc2)c2ccccc2)c(O)c1O,.,
COc1ccccc1CNC(=O)CCC(=O)Nc1nnc(C(C)C)s1,.,
Cc1ccc(-c2c[n+](Cc3ccc(Cl)c(Cl)c3)c3n2CCC3)cc1,13.4,TbREL1 confirm=.
COc1ccc(OC)c(S(=O)(=O)N2CCC(C(=O)NCc3cccs3)CC2)c1,.,
Cc1ccc(N2C(=O)/C(=C\c3ccco3)SC2=S)cc1,.,
O=C(CSc1nnc(-c2cccnc2)n1C1CCCCC1)N1CCCC1,.,
COc1cc(NC(=O)c2ccccc2)c(C)cc1NC(=O)CSc1nnc(-c2ccccc2F)n1-c1ccc(C)cc1,.,
COC(=O)C1=C(C)N(Cc2ccc(F)cc2)C(=S)NC1c1ccc(Cl)cc1 (stereo not drawn),.,
CCCCN1CCN(C(=O)Cn2c(=O)c3ccccc3n(CC)c2=O)CC1,.,
O=C(O)COCc1nc2ccccc2s1,12,TbREL1 confirm=.
CN1CCCCC(NC(=O)c2c(F)cccc2F)C1=O (stereo not drawn),.,
CCn1c2ccccc2c2cc(NC(=O)COC(=O)c3ccccc3F)ccc21,.,
Cc1ccc(NC(=O)N2CCC(N(C)CCC(C)C)CC2)cc1F,.,
Brc1ccc2nc(C3CCCCC3)c(CC3CCCCC3)n2c1,11,TbREL1 confirm=.
CCN(c1ccccc1)S(=O)(=O)c1ccc(C(=O)N(CCCN(C)C)c2nc3c(C)cccc3s2)cc1,13,TbREL1 confirm=11
SMILES,TbREL1 primary,others
COC(=O)[C@]12C[C@H](CC(=O)N3CCN(C(=O)C4CC4)CC3)C(=O)N(CCc3ccc(OC)c(OC)c3)C1=C[C@H](C(C)C)O[C@@H]2C1CC1,.,
COc1ccc2[nH]c3c(c2c1)CCN[C@]31C(=O)Nc2ccccc21,.,
C=CCN=C1NC(c2ccccc2C(F)(F)F)C(C(=O)OC)=C(C)N1Cc1ccc(C(F)(F)F)cc1 (stereo not drawn),14,TbREL1 confirm=18
COC(=O)c1ccc(S(=O)(=O)N2CCC(NC(=O)CCC3CCCC3)CC2)cc1,.,
CCOc1ccc(-n2c(SCC(=O)Nc3cccc4ccccc34)nnc2-c2ccncc2)cc1,.,
COC(=O)C1=C(C)N(Cc2ccccc2C(F)(F)F)C(=NCc2ccccc2)NC1c1ccc(Cl)cc1 (stereo not drawn),14.2,TbREL1 confirm=15.6
CC(C)c1ccc(NC(=O)NCc2ccc3c(c2)OCO3)cc1,.,
O=C(NCCN1C(=O)C2C3C=CC(C3)C2C1=O)c1cc(Cl)cc(Cl)c1 (stereo not drawn),.,
O=C(C[n+]1ccc2ccccc2c1)c1ccccc1,.,
O=S1(=O)c2ccc(N3CCC[C@@H]3CO)cc2O[C@@H]2CCN1C2,.,
COc1ccc2c3c([nH]c2c1)C1=NCC[C@]12c1ccccc1N=CN2CC3,.,
C[c-]1[c-](C)[c-](C)[c-](C)[c-]1C.[Fe].c1cc2nccc(N3CCCC3)[c-]2c1 (stereo not drawn),14,TbREL1 confirm=16!
CN(C)CCCN(C(=O)c1ccc(C(=O)c2ccccc2)cc1)c1nc2cc3c(cc2s1)OCCO3,12,TbREL1 confirm=.
O=C(Nc1cccc(F)c1)c1ccc(S(=O)(=O)N2CCOCC2)cc1,.,
C=CCn1c(CCNC(=O)c2ccccc2F)nnc1SCC(=O)Nc1nc(C)cs1,.,
c1ccc(SCc2cn3cccnc3n2)nc1,.,
COc1ccc(-c2cc(-c3nnc(SCc4cccc5ccccc45)n3N)[nH]n2)cc1,.,
Cc1cc(C)nc(N2CCN(C(=O)CSc3nc4ccccc4nc3N3CC(C)OC(C)C3)CC2)n1 (stereo not drawn),.,
COc1cc(/C=N/NC(=O)c2cccs2)ccc1OCc1ccccc1,.,

# High-throughput results: PubChem, The Scripps Research Institute Molecular Screening Center
